# Most compounds without a hit are left out; they make up all but 2.5% or so of the library.
# Cruzain noTriton: cruzain (T. cruzi) inhibition without detergent; actives 2.3% (n = 200,000); Potency, µM, for inactives: max response, negative = inhibition, actives largely listed as inhibitors; AID 1476; P25779; purified cruzain, Z-FR-AMC fluorescence, no detergent;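 also: plate controls were enzyme without inhibitor for no effect and buffer without enzyme for full effect; nearly all actives have a fitted effect of over 40% in size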
# Target sequence (P25779 123-467 limits assumed): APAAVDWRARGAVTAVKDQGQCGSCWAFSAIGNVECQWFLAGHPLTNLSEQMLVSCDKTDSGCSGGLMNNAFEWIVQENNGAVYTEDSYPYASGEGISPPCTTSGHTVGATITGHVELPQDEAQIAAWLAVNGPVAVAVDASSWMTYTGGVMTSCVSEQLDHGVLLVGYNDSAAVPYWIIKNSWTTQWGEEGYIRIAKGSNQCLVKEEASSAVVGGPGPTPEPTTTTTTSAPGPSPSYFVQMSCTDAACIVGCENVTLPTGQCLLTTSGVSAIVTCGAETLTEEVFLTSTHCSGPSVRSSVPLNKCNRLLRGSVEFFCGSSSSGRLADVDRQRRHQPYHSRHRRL
#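 Detergent-free condition (0.00005% Triton X-100) in acetate buffer pH 5.5 with DTT. 1.5 nM enzyme and compound were pre-mixed 15 min, then 2 uM Z-FR-AMC substrate added; reaction progress from fluorescence change between first and third reads (60 s).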
# Cruzain Triton: cruzain (T. cruzi) inhibition with detergent. P25779. purified cruzain, Z-FR-AMC fluorescence, 0.01% Triton. Potency, µM, inactives show max response, negative = inhibition, usual class: inhibitors. actives 0.43% (n = 200,000);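 also: plate controls were neutral wells for no effect and buffer without enzyme for full effect; nearly all actives have a fitted effect of over 40% in size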
#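 Detergent-containing arm of a paired screen for aggregation-based inhibition: 0.01% Triton X-100 present. Cruzain at 1.5 nM cleaved 2 uM Z-FR-AMC at pH 5.5 with 5 mM DTT; AMC fluorescence gain over 60 s measured activity.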
# Active calls of the source: *; ? = inconclusive. Calls follow the shape of the dose curve; as a rule, active = well fitted curve in the direction sought with a large enough effect; inconclusive = small, poorly fitted or top-dose-only effect, or another doubt; inactive = no such curve, though single readings can be large; an effect the other way counts as inactive or inconclusive. Potency is read from the fitted curve at half-maximal effect.
SMILES,Cruzain noTriton,Cruzain Triton
CC/C=C\C/C=C\C/C=C\C/C=C\C/C=C\CCC(=O)O[C@H](COCCCCCCCCCCCCCCCC)COP(=O)([O-])OCC[N+](C)(C)C,15.4%,-7.0%
CCc1ccccc1NC(=O)c1ccc2c(c1)N(Cc1cccc(Cl)c1)C(=O)c1ccccc1S2(=O)=O,15.8µM*,-3.6%
COc1cccc(OCc2cc(/C=N/NC(=O)c3ccn[nH]3)ccc2OC)c1,-20.4%,0.7%
O=C(C(Sc1ccccc1)c1ccccc1)N1CCOCC1 (stereo unspecified),6.7%,3.3%
O=c1[nH]c2cc3c(cc2cc1C(c1nnnn1CC1CCCO1)N1CCCCCC1)OCCO3 (stereo unspecified),-11.2%,-12.2%
CCNc1ncc2nc(-c3ccc(F)cc3)c(=O)n(CCc3ccccc3)c2n1,3.9%,3.6%
CCOC(=O)N1CCN(CCC(=O)c2ccc(Cl)cc2)CC1,12.6µM*,14.1µM*
O=C(N/N=C\c1ccc(F)cc1)c1cc(OCC(F)(F)F)ccc1OCC(F)(F)F,12.3%,-2.8%
Cc1ccc(N2C(=O)/C(=C/c3cccnc3)SC2=S)cc1,?,-3.3%
CCOC(=O)c1cc(-c2ccccc2)sc1NC(=O)CC(C)C,-9.7%,-8.9%
C[C@H](CO)NC(=O)[C@H]1C[C@@H]1[C@H](NP(=O)(c1ccccc1)c1ccccc1)c1ccccc1,-0.7%,1.1%
O=C(COc1ccc(Br)cc1)Nc1ccc(-c2nnc(-c3ccco3)o2)cc1,10µM*,4.9%
Cc1cc(-c2csc(NC(=O)c3ccc(C#N)cc3)n2)c(C)n1Cc1ccco1,7.94µM*,-3.2%
COc1ccccc1CNC(=O)CCCCn1c(=O)c2ccccc2n(Cc2c(C)cc(C)cc2C)c1=O,-11.7%,-1.8%
CC(N)=O,7.8%,9.3%
O=C(Nc1nc(-c2ccc(Cl)s2)cs1)c1ccccc1,-2.9%,-0.6%
O=[N+]([O-])c1cccc(S(=O)(=O)c2ccc(N3CCCCC3)c([N+](=O)[O-])c2)c1,?,-6.8%
COc1ccc(Br)cc1CNC(=O)c1ccc2c(c1)nc1n2CCCCC1,-5.1%,-4.0%
Cc1ccc(C)c(N2CCN(C(=O)CN3C(=O)COc4ccc(S(=O)(=O)N5CCOCC5)cc43)CC2)c1,?,-0.3%
Cc1ccc(-n2ncc(C(=O)NCCc3ccsc3)c2C2CCN(C(=O)OC(C)(C)C)CC2)c(C)c1,7.2%,-8.6%
COc1ccc(CC(=O)NCc2ccc3c(c2)CCN3C(C)=O)cc1,0.5%,4.1%
N=C1/C(=C\c2ccc(SCc3ccco3)o2)C(=O)N=C2SC=NN12,?,-19.5%
Cc1cccn2c(=O)c(C(=O)N3CCN(c4ccc(Cl)cc4)CC3)cnc12,9.2%,-9.0%
COc1cc(OC)c(/C=N/NC(N)=S)cc1Br,0.251µM*,0.178µM*
COc1ccc(C(=O)C2CN(c3ccccc3)CC2c2ccc(Cl)cc2)cc1 (stereo unspecified),15.8µM*,6.0%
SMILES,Cruzain noTriton,Cruzain Triton
O=C(Cn1c(=O)n(Cc2ccco2)c(=O)c2c3c(sc21)CCCCC3)c1ccccc1,25.1µM*,-7.9%
Cc1cccc(C2=NN(c3ccc(Br)cc3)[C@@H](C(=O)N3CCOC3=O)[C@@H]2c2ccc(Cl)cc2)c1,8.91µM*,3.0%
O=C1N/C(=C/c2ccc(N3CCCC3)cc2)C(=O)N1c1ccccc1,3.16µM*,-6.0%
O=S(=O)(c1ccccc1)N1CCC2(CC1)CN(c1ccccn1)C2,-0.4%,-4.8%
COc1cccc(OCc2cc(=O)n3cc(C)sc3n2)c1,-10.6%,-3.7%
CCN=C(Nc1ccc2c(c1)OCO2)SC1CC(=O)N(c2ccccc2F)C1=O (stereo unspecified),-7.5%,-4.1%
O=C(c1ccc2c(c1)OCO2)c1cn(Cc2ccc(F)cc2)c2ccccc2c1=O,-6.8%,-4.0%
Cc1ccc(C)c(S(=O)(=O)N2CCN(C(C(=O)Nc3ccc(F)cc3)c3ccccc3)CC2)c1 (stereo unspecified),25.1µM*,-2.8%
COc1ccc(COc2cc(-c3cccc(OC)c3)nc3ccc(NC(=O)c4ccc(Cl)cc4)cc23)cc1,2.82µM*,1.1%
C(CCc1nnc2c(n1)CCCC2)Cc1nnc2c(n1)CCCC2,1.8%,-2.6%
Cc1cc(C(=O)CSc2nnnn2-c2ccccc2)c(C)n1-c1ccc2c(c1)OCO2,3.16µM*,-3.3%
O=C(c1ccc2c(c1)N(Cc1ccccc1F)C(=O)c1ccccc1S2(=O)=O)N1CCC(Cc2ccccc2)CC1,-3.7%,-0.5%
FC(F)(F)c1cc(NC(=S)Nc2ccc3ccccc3c2)cc(C(F)(F)F)c1,-4.7%,-1.0%
COc1ccc(-c2ccc(C#N)c(OC(=O)c3c(Cl)cccc3Cl)n2)cc1,?,28.2µM*
CCCCOc1ccc(S(=O)(=O)Nc2ccc(-c3ccc(N4CCCCCC4)nn3)cc2)cc1,-23.9%,-3.7%
O=C(/C=C/c1cccc([N+](=O)[O-])c1)c1ccccc1,4.4%,-0.9%
CN(C)c1ccc(C(=S)N2CCN(c3ccccc3)CC2)cc1,-3.0%,-4.2%
CCCn1c(SCC(=O)c2cc(C)n(-c3ccc4c(c3)OCO4)c2C)n[nH]c1=O,?,-5.7%
Cc1nc(NCCO)c2nc(-c3ccccc3)n(CCCN(C)C)c2n1,-5.1%,-3.5%
CC(=O)c1ccc(-c2cccc(-c3cc(=O)oc4ccc(C(C)(C)C)cc34)c2)cc1,28.2µM*,-0.6%
COc1ccc(OC)c(CNc2ncnc3onc(-c4ccc(Cl)cc4)c23)c1,-5.2%,-2.4%
O=S(=O)(c1ccccc1)N1CCC[C@@]2(CCN(c3cccc(-c4ccccc4)c3)C2)C1,3.98µM*,0.7%
CCNc1ncc2nc(-c3ccc(F)cc3)c(=O)n(CCC#N)c2n1,4.7%,-4.1%
CNC(=S)N1N=C(c2ccc(C)cc2)CC1c1ccc(OC)cc1 (stereo unspecified),-1.2%,-2.5%
COc1cc(OC)cc(C(=O)N/N=C/c2ccc(OC)c(COc3ccc4ccccc4c3)c2)c1,7.94µM*,-1.1%
SMILES,Cruzain noTriton,Cruzain Triton
CCCn1c(SCC(=O)N2N=C3/C(=C/c4ccc(OC)cc4)CCCC3C2c2ccc(OC)cc2)n[nH]c1=O (stereo unspecified),14.9%,-11.1%
O=C(Nc1cc(Cl)cc(Cl)c1)c1ccc(F)c(S(=O)(=O)N2CCc3ccccc32)c1,15.8µM*,0.9%
CCN(C(=O)C1CCN(S(=O)(=O)c2ccc3c(c2)CCCN3C(=O)C2CCC2)CC1)c1cccc(C)c1,-0.7%,0.9%
O=C(NCc1ccco1)c1sc2ccccc2c1Cl,25.1µM*,?
COc1ccc(S(=O)(=O)N2CCC(c3nc4ccccc4s3)CC2)cc1OC,1.3%,5.2%
O=[N+]([O-])c1cc(S(=O)(=O)c2ccc(N3CCCCC3)c([N+](=O)[O-])c2)ccc1N1CCCCC1,7.94µM*,-7.9%
CS(=O)(=O)N1CCc2cc(S(=O)(=O)NCc3ccccc3Cl)ccc21,-7.4%,-5.4%
CCCCCn1c(N)c(C(=O)NCc2cccs2)c2nc3ccccc3nc21,4.1%,0.2%
Cc1cc(C(F)(F)F)c(C#N)c(SCC(=O)Nc2nc3cc(Br)ccc3s2)n1,20µM*,-9.2%
Cc1ccc(/C=C/C(=O)N2CC(C)CC(C)C2)o1 (stereo unspecified),14.5%,-1.9%
COc1ccc(COc2cc(-c3cccc(OC)c3)nc3ccc(NC(C)=O)cc23)cc1,?,1.1%
O=C(Cn1c(=O)n(Cc2ccco2)c(=O)c2c3c(sc21)CCCC3)Nc1ccccc1,25.1µM*,-5.5%
CCOc1ccc(N2C(=O)N(Cc3ccc(C)cc3C)c3ccccc3S2(=O)=O)cc1,25.1µM*,0.1%
CCOc1cc(C(=O)O)cc(Cl)c1OCC#N,1.9%,4.1%
CC1Cc2ccccc2N1C(=O)CSc1nnc(NC(=O)Cc2cccs2)s1 (stereo unspecified),25.1µM*,15.8µM*
